In all, about 1,900 compounds went through this assay and about 250 (13%) were called active. Inconclusive results (about 4%) are left out. The list is a sample of the results. Measured potencies and affinities stand elsewhere. A number with no mark means an inactive call.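 The calls were made as follows: active = fitted curve reaches 40% rescue activity at or below the top valid dose, in every test run; inconclusive = test runs disagree, some active and some inactive; inactive = every run misses the threshold or moves the wrong way.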

A short description of the test: rescue of simvastatin-induced ATP loss – cell-based, C2C12 myotubes, ATP luminescence, cherry pick, dose response (AID 624405).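 Also: myotubes are challenged with simvastatin at 10 µM to lower ATP.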 The following applies: 48 h, scaled: DMSO wells 0, geranylgeraniol wells 100; series mostly up to 19.5 µM; rescue activity (ATP increase): at the top concentration.
Regarding `C[C@H]1CN([C@@H](C)CO)C(=O)c2cc(NS(=O)(=O)c3ccc(F)cc3)ccc2O[C@@H]1CN(C)S(=O)(=O)c1ccc(F)cc1`, the “rescue activity (ATP increase)” value is 12% [at 21 µM]. Consider `Cc1ccc(S(=O)(=O)Nc2ccc3c(c2)CC(=O)N([C@@H](C)CO)C[C@@H](C)[C@H](CN(C)S(=O)(=O)c2ccc(C)cc2)O3)cc1`, for which the “rescue activity (ATP increase)” value is 22.9%. Consider `Cc1ccc(S(=O)(=O)Nc2ccc3c(c2)CC(=O)N([C@H](C)CO)C[C@H](C)[C@H](CN(C)S(=O)(=O)c2ccc(C)cc2)O3)cc1`, for which the “rescue activity (ATP increase)” value is 19.9%. As for `C[C@@H]1CN([C@@H](C)CO)C(=O)Cc2cc(NC(=O)Nc3cccc4ccccc34)ccc2O[C@@H]1CN(C)S(=O)(=O)c1ccc(Cl)cc1`, the “rescue activity (ATP increase)” value is 8.86%. As for `COc1ccc(S(=O)(=O)Nc2ccc3c(c2)CC(=O)N([C@H](C)CO)C[C@H](C)[C@@H](CN(C)S(=O)(=O)c2ccc(C)cc2)O3)cc1`, the “rescue activity (ATP increase)” value is 16.2%. Turning to `Cc1ccc(S(=O)(=O)N(C)C[C@@H]2Oc3ccc(NS(=O)(=O)c4ccc(F)cc4)cc3C(=O)N([C@H](C)CO)C[C@@H]2C)cc1`, the “rescue activity (ATP increase)” value is 21.7% [at 21 µM]. Turning to `O=C(O)c1nn(-c2ccccc2)nc1-c1nn(-c2ccccc2)nc1C(=O)O`, the “rescue activity (ATP increase)” value is 8.4%. As for `O=S(=O)(NN=C1CCCCC1)c1ccccc1`, the “rescue activity (ATP increase)” value is 2.86%.

Consider `CC1(C)NC(=O)N(CC(O)Cn2nnc3ccccc32)C1=O` (configuration not stated), for which the “rescue activity (ATP increase)” value was 16.7%.

In the case of `C[C@H](CO)N1C[C@H](C)[C@@H](CN(C)C(=O)C2CCC2)Oc2ncc(C#Cc3cccc(F)c3)cc2C1=O`, the “rescue activity (ATP increase)” value was 0.264%. The same measure for `Nn1c(SCC(=O)N2CCN(S(=O)(=O)c3ccccc3)CC2)nnc1-c1cccs1`: -6.28%; for `Cc1ccc(S(=O)(=O)Nc2ccc3c(c2)CC(=O)N([C@@H](C)CO)C[C@@H](C)[C@H](CN(C)Cc2ccc(C(F)(F)F)cc2)O3)cc1`: 35.9%; for `Cc1ccc(C(=O)N2CCSCC2)cc1`: -3.87%. Consider `CSCCC(NC(N)=O)C(=O)NCC1CCCCC1` (configuration not stated), for which the “rescue activity (ATP increase)” value is 1.42%. The same measure for `Cc1ccc(N2CCN(/N=C/c3sccc3C)CC2)cc1`: 5.86%. The same measure for `Cc1noc(C)c1S(=O)(=O)Nc1ccc2c(c1)C(=O)N([C@H](C)CO)C[C@H](C)[C@H](CN(C)S(=O)(=O)c1cccs1)OCCCC[C@H](C)O2`: -0.171% [at 21 µM]; for `C[C@@H]1CN([C@H](C)CO)C(=O)Cc2cc(NC(=O)Nc3cccc4ccccc34)ccc2O[C@H]1CN(C)Cc1ccc(Cl)c(Cl)c1`: 26.4% [at 21 µM]. As for `C[C@@H]1CN([C@@H](C)CO)C(=O)Cc2cc(NC(=O)Nc3cccc4ccccc34)ccc2O[C@H]1CN(C)Cc1ccc2c(c1)OCO2`, the “rescue activity (ATP increase)” value is 8.72% [at 21 µM]. Take `O=C(C[C@H]1CC[C@@H](NC(=O)c2ccc3c(c2)OCO3)[C@H](CO)O1)NCc1ccc(Oc2ccccc2)cc1`: the “rescue activity (ATP increase)” value was -3.13%. For `COC(=O)c1c(C(=O)OC)c2cc(C)ccn2c1Cl`, the “rescue activity (ATP increase)” value is -25%. As for `C[C@@H]1CN([C@@H](C)CO)C(=O)Cc2cc(NS(=O)(=O)c3ccc(F)cc3)ccc2O[C@H]1CN(C)Cc1ccc(Oc2ccccc2)cc1`, the “rescue activity (ATP increase)” value is 29%.

Consider `C[C@@H]1CN([C@@H](C)CO)C(=O)c2cccc(NS(=O)(=O)c3cccs3)c2O[C@@H]1CN(C)S(=O)(=O)c1ccc(Cl)cc1`, for which the “rescue activity (ATP increase)” value is -8.95%. `COc1cccc(-c2cnc3c(c2)C(=O)N([C@H](C)CO)C[C@H](C)[C@H](CN(C)S(=O)(=O)c2cccs2)O3)c1`: the “rescue activity (ATP increase)” value is -17.5%.

On to `COc1ccc(C2CC(=O)c3cnc(N)nc3C2)c(OC)c1` (configuration not stated), for which the “rescue activity (ATP increase)” value was -0.556%.

Turning to `COc1ccc2c(c1OC)C(=O)N(c1ccccn1)C2`, the “rescue activity (ATP increase)” value was 17.7%. Take `CCOc1ccc(OCCOCCOc2c(Cl)cccc2Cl)cc1`: the “rescue activity (ATP increase)” value is 12.4%. Consider `COC(=O)c1cn(CC(=O)N2C(C)CCCC2C)c2ccccc12` (configuration not stated), for which the “rescue activity (ATP increase)” value was 6.27%. On to `COc1ccc(S(=O)(=O)Nc2ccc3c(c2)C(=O)N([C@@H](C)CO)C[C@@H](C)[C@H](CN(C)S(=O)(=O)c2ccc(F)cc2)OCCCC[C@H](C)O3)cc1`, for which the “rescue activity (ATP increase)” value is -11.1%. As to `CCS(=O)(=O)N1CCCC(C(=O)NCCc2ccc(OC)c(OC)c2)C1` (configuration not stated), the “rescue activity (ATP increase)” value is -21.5%. As for `O=C(Nc1cccc(Cl)c1)C1CCCN(S(=O)(=O)c2ccc(F)cc2)C1` (configuration not stated), the “rescue activity (ATP increase)” value is 13.5%. For the compound `Cc1ccc(S(=O)(=O)Nc2ccc3c(c2)C(=O)N([C@@H](C)CO)C[C@@H](C)[C@H](CN(C)S(=O)(=O)c2cccs2)O3)cc1`, the “rescue activity (ATP increase)” value is -0.835%. For `CCOc1ccc(CNn2nnnc2N)cc1`, the “rescue activity (ATP increase)” value was 16.8%. For `C=CCN(c1ccccc1OC)S(=O)(=O)c1cccc(C(=O)OC2CCOC2=O)c1` (configuration not stated), the “rescue activity (ATP increase)” value is -36.4%. For `CCCNC(=O)N(C)C[C@@H]1Oc2cc(C3=CCCCC3)ccc2S(=O)(=O)N([C@H](C)CO)C[C@@H]1C`, the “rescue activity (ATP increase)” value was 14%. With `CSc1ccccc1NC(=O)c1ccccc1N(Cc1ccccc1)S(C)(=O)=O`, the “rescue activity (ATP increase)” value was 33.3%. Take `Cc1ccc(NC(=O)c2ccccc2N(C)S(C)(=O)=O)cc1C`: the “rescue activity (ATP increase)” value is 3.5%.

For the compound `C[C@@H]1CCCCO[C@@H](CN(C)C(=O)c2ccccc2)[C@H](C)CN([C@@H](C)CO)C(=O)c2cc(NS(=O)(=O)c3cccs3)ccc2O1`, the “rescue activity (ATP increase)” value was 19.3%. On to `CCOC(=O)c1sc(NC(=O)c2c(C)nn(Cc3ccccc3)c2C)cc1C`, for which the “rescue activity (ATP increase)” value was -7.04%. Regarding `COc1ccc(CN2[C@@H](CO)[C@@H]3c4ccccc4NC[C@@H]32)cc1`, the “rescue activity (ATP increase)” value was -4.08% [at 21 µM]. For the compound `COc1ccc(CN2[C@H](CO)[C@@H]3c4ccccc4NC[C@@H]32)cc1`, the “rescue activity (ATP increase)” value is -13.1%. `O=C(Nc1ccccc1Cl)N1C[C@@H]2[C@H](c3ccccc31)[C@@H](CO)N2Cc1ccccc1`: the “rescue activity (ATP increase)” value is -13%. Take `Cc1ccc(S(=O)(=O)Nc2ccc3c(c2)CC(=O)N([C@H](C)CO)C[C@H](C)[C@@H](CN(C)Cc2ccc(C(F)(F)F)cc2)O3)cc1`: the “rescue activity (ATP increase)” value is 38.9%. `O=C(NCc1ccco1)c1ccccc1NS(=O)(=O)c1ccc2c(c1)OCCO2`: the “rescue activity (ATP increase)” value is 26%. In the case of `FC(F)(F)c1nc2nncn2c2c1CCCCC2`, the “rescue activity (ATP increase)” value was 23.5%.

Take `CCc1ccc(N2CC(C(=O)NC3=NCCS3)CC2=O)cc1` (configuration not stated): the “rescue activity (ATP increase)” value is -11.8%. The figure for `Cc1ccc(N(CN2CCCC2=O)C(=O)c2ccc(C)c(C)c2)cc1` is 29.9%; for `CC(C)N1C(=O)CCC1C(=O)N1CCC(Cc2ccccc2)CC1` (configuration not stated) it is 19.4%. Turning to `CC(C)CC(NC(=O)C1CCC(C)CC1)C(=O)Nc1cccnc1` (configuration not stated), the “rescue activity (ATP increase)” value was -6.5%. With `COc1ccc(S(=O)(=O)Nc2ccc3c(c2)CC(=O)N([C@H](C)CO)C[C@@H](C)[C@@H](CN(C)Cc2ccc(Cl)c(Cl)c2)O3)cc1`, the “rescue activity (ATP increase)” value was 36.8%. As to `CC(C)NC(=O)Nc1ccc2c(c1)C(=O)N([C@H](C)CO)C[C@@H](C)[C@H](CN(C)C(=O)C1CCCCC1)OCCCC[C@@H](C)O2`, the “rescue activity (ATP increase)” value is 2.97%. The same measure for `C[C@@H]1CN([C@H](C)CO)C(=O)Cc2cc(NS(=O)(=O)c3cn(C)cn3)ccc2O[C@H]1CN(C)Cc1ccc(Cl)c(Cl)c1`: 12.2% [at 21 µM]; for `C[C@H]1CN([C@@H](C)CO)C(=O)Cc2cc(NS(=O)(=O)c3cn(C)cn3)ccc2O[C@@H]1CN(C)Cc1ccc(Cl)c(Cl)c1`: 12.7%; for `C[C@@H]1CN([C@@H](C)CO)C(=O)Cc2cc(NS(=O)(=O)c3cn(C)cn3)ccc2O[C@@H]1CN(C)Cc1ccc(Cl)c(Cl)c1`: 18.7% [at 21 µM]. As for `C[C@@H]1CN([C@@H](C)CO)C(=O)Cc2cc(NS(=O)(=O)c3cn(C)cn3)ccc2O[C@H]1CN(C)Cc1ccc(Cl)c(Cl)c1`, the “rescue activity (ATP increase)” value is 4.02%. For the compound `COc1ccc(CCNC2CCN(C)CC2)cc1OC`, the “rescue activity (ATP increase)” value was 0.107%. As for `Cc1[nH]c2ccccc2c(=O)c1SC(F)(F)C(F)C(F)(F)F` (configuration not stated), the “rescue activity (ATP increase)” value was -8.66%. On to `Cc1ccc(CC2CC(=O)N(CCc3ccc4c(c3)OCO4)C2=O)cc1` (configuration not stated), for which the “rescue activity (ATP increase)” value was 15.4%.

As to `COc1ccc(NC(=O)N(C)C[C@H]2Oc3ccc(NC(=O)Cn4cnnn4)cc3C(=O)N([C@H](C)CO)C[C@H]2C)cc1`, the “rescue activity (ATP increase)” value was 2.03%. As for `C[C@@H]1CN([C@H](C)CO)C(=O)Cc2cc(NC(=O)Cc3cn(C)c4ccccc34)ccc2O[C@H]1CN(C)Cc1ccc(C(F)(F)F)cc1`, the “rescue activity (ATP increase)” value was -17.1%. Consider `COc1cc2c3c(c1)C1(C(=O)N3C(C)(C)C=C2C)C(C#N)=C(N)Oc2cc(C)oc(=O)c21` (configuration not stated), for which the “rescue activity (ATP increase)” value is 16%. The same measure for `COc1ccc(CCN2C(=O)C3C(C2=O)C2C=CC3C23CC3)cc1OC` (configuration not stated): -29.4%; for `C[C@@H]1CCCCO[C@@H](CN(C)Cc2ccc(Cl)c(Cl)c2)[C@@H](C)CN([C@H](C)CO)C(=O)c2cc(NC(=O)Cc3ccccc3)ccc2O1`: 18% [at 21 µM]. For the compound `COc1ccc(-n2c(SCC(=O)Nc3ccc4c(c3)OCO4)nc3ccccc3c2=O)cc1`, the “rescue activity (ATP increase)” value was 45.4%. On to `Cc1ccc(CSCC(=O)Nc2ccc3c(c2)OCO3)cc1`, for which the “rescue activity (ATP increase)” value is -21.8%.

For `C[C@@H]1CN([C@H](C)CO)C(=O)c2cccc(NC(=O)Nc3ccc(F)cc3)c2O[C@H]1CN(C)Cc1ccccc1`, the “rescue activity (ATP increase)” value is 1.81%. For `O=C(NC1CCCC1)C(c1ccsc1)N(Cc1ccco1)C(=O)Cc1cccs1` (configuration not stated), the “rescue activity (ATP increase)” value was 7.96%. For the compound `Cc1ccc(C(C(=O)NC2CCCC2)N(Cc2cccs2)C(=O)CNC(=O)c2cccs2)o1` (configuration not stated), the “rescue activity (ATP increase)” value is 3.04%. The same measure for `Cc1ccc(S(=O)(=O)N(C)C[C@@H]2Oc3ncc(C#Cc4cccc(F)c4)cc3C(=O)N([C@H](C)CO)C[C@@H]2C)cc1`: 25.8%; for `C[C@@H]1CCCCO[C@@H](CN(C)C(=O)Nc2cccc3ccccc23)[C@@H](C)CN([C@H](C)CO)C(=O)c2cc(NS(=O)(=O)c3ccc(Cl)cc3)ccc2O1`: 9.86% [at 21 µM]. With `C[C@H](CO)N1C[C@H](C)[C@H](CN(C)C(=O)Nc2cccc3ccccc23)Oc2ncc(C#Cc3ccc(C(F)(F)F)cc3)cc2C1=O`, the “rescue activity (ATP increase)” value is 8.24% [at 21 µM].

For `C[C@H](CO)N1C[C@H](C)[C@@H](CN(C)CC2CCCC2)Oc2ncc(C#Cc3ccncc3)cc2C1=O`, the “rescue activity (ATP increase)” value was 31.5% [at 18 µM]. Consider `C[C@H](CO)N1C[C@H](C)[C@H](CN(C)C(=O)Nc2ccc3c(c2)OCO3)Oc2ncc(C#Cc3ccc(F)cc3)cc2C1=O`, for which the “rescue activity (ATP increase)” value is 8.89%. As to `CC(C)CC#Cc1cnc2c(c1)C(=O)N([C@H](C)CO)C[C@@H](C)[C@H](CN(C)C(=O)Cc1ccccc1)O2`, the “rescue activity (ATP increase)” value is 11.1%.

With `C[C@H]1CN([C@@H](C)CO)C(=O)c2cc(C#Cc3cccc(F)c3)cnc2O[C@@H]1CN(C)C(=O)C1CCCCC1`, the “rescue activity (ATP increase)” value is 24.4%. The figure for `CC(C)CC#Cc1cnc2c(c1)C(=O)N([C@@H](C)CO)C[C@@H](C)[C@H](CN(C)C(=O)Cc1ccccc1)O2` is -4.83%; for `COc1ccc(C#Cc2cnc3c(c2)C(=O)N([C@H](C)CO)C[C@H](C)[C@H](CN(C)Cc2cccc(C(F)(F)F)c2)O3)cc1OC` it is 20.9%. The figure for `COc1cccc(-c2cnc3c(c2)C(=O)N([C@H](C)CO)C[C@H](C)[C@H](CN(C)Cc2ccccc2)O3)c1` is 17.4%.

These data come from PubChem BioAssay AID624405 (Broad Institute, 2012).
